Molecules are shown by their SMILES. Calls of active or inactive are those of the source. The calls were made as follows: active = hit-call score of the fitted dose curve at least 0.9, where 1 is the maximum; inactive = score below 0.9.

The term AC50 denotes the midpoint of the concentration-response curve, whichever way the signal moves.

Read-out in the assay: Macrophage colony-stimulating factor (MCSF), CSF1 (gene 1435)
Briefly: BSK_hDFCGF_MCSF: BioMAP Diversity Plus: hDFCGF Assay for Macrophage colony-stimulating factor (MCSF) Biomarker Activity (AID 2283060). As to conditions: primary human foreskin fibroblasts; actives raise or lower the signal. Here is the method: BSK_hDFCGF is a cell-based, multiplexed-readout assay that uses foreskin fibroblast, a human skin primary cell, with measurements taken at 24 hours after chemical dosing in a 96-well plate.BSK_hDFCGF_MCSF is an assay component measured in the BSK_hDFCGF assay. It measures M-CSF antibody related to regulation of gene expression using ELISA technology.Data from the assay component BSK_hDFCGF_MCSF was analyzed into 1 assay endpoint. This assay endpoint, BSK_hDFCGF_MCSF, was analyzed with bidirectional fitting relative to DMSO as the negative control and baseline of activity. Using a type of binding reporter, gain or loss-of-signal activity can be used to understand changes in the signaling as they relate to the gene CSF1. Furthermore, this assay endpoint can be referred to as a primary readout, because this assay has produced multiple assay endpoints where this one serves a signaling function. To generalize the intended target to other relatable targets, this assay endpoint is annotated to the cytokine intended target family, where the subfamily is colony stimulating factor.
The levels of cell surface (or secreted, indicated by the prefix "s") biomarker endpoints were measured by ELISA. Overt cytotoxicity to cells in confluent adherent cultures (all systems other than the BT system) was assessed by measuring total protein levels using sulforhodamine B (SRB) staining in parallel cultures at the time of biomarker measurements, indicated as SRB endpoints. For proliferation assays for adherent cell types, individual cell types are cultured at sub-confluence and relative cell numbers quantified by SRB staining at time points optimized for each system (48 h: 3C and CASM3C systems; 72 h: BT and HDF3CGF systems; 96 h: SAg system). SRB was performed by staining cells with 0.1% SRB after fixation with 10% TCA and reading wells at 560 nm.Viability and proliferation of PBMC (T cells) was quantified by Alamar Blue reduction for the SAg and BT systems. For PBMC viability (referred to as PBMC Cytotoxicity within the assay endpoint names), cells were plated (75,000/well in a 96-well plate) and then chemical samples added for 1 h before addition of activators, SEB and TSST-1 (20 ng/mL final concentration each). Cells were incubated for 90 h. Then, Alamar Blue (20 uL/well) (Invitrogen, Cat DAL1100) was added for 6 h, and the plates were read with a fluorescence microplate reader at 546/580 nm (excitation/emission). For PBMC proliferation, cells were plated and activated as above but incubated for only 16 h prior to addition of Alamar Blue. Plates were read after 6 h.
Take `Cc1cc2c(cc1C(F)(F)F)N(C(=O)Nc1ccc(Oc3cccnc3C)nc1)CC2`: the outcome was inactive.
Take `CN1C(=O)N(c2ccccc2Br)Cc2cnc(Nc3ccc4c(c3)OCC(CO)O4)nc21` (stereo not given): the AC50 was 20.4 µM (active).
On the same count and under the same terms, then `CC(C)(C)c1cc(/C=C2\SC(N)=NC2=O)cc(C(C)(C)C)c1O`, with 20 µM (active).
`O=C1O[C@H]([C@@H](O)CO)C(O)=C1O`: the result was inactive.
The same measure, in the same setting: then `O=C(O)Cc1cc(I)c(Oc2ccc(O)c(I)c2)c(I)c1`, with “inactive”; and `CCO[Si](CCCNC(N)=O)(OCC)OCC`, with “inactive”.
Same read-out and setting: then `Cc1ccc2oc(CN(Cc3ccccc3)C(=O)Nc3c(F)cc(F)cc3F)c(-c3ccc(Cl)cc3)c2c1`, with “inactive”.
Take `CC(C)(c1cc(Br)c(O)c(Br)c1)c1cc(Br)c(O)c(Br)c1`: the AC50 was 7.47 µM (active).
On the same count and under the same terms, then `CCN(Cc1cccnc1)C(=O)c1cccc(Cl)c1[C@]1(C)C(=O)N(Cc2ccc(OC)cc2OC)c2ccc(Cl)cc21`, with 5.49 µM (active).
Consider `CCCCOC(=O)CC(CC(=O)OCCCC)(OC(C)=O)C(=O)OCCCC`, for which the outcome was inactive.
`Cc1occc1C(=O)Nc1ccc(C(=O)N2CCC(F)(F)/C(=C\C(=O)N3CCC(N4CCCCC4)CC3)c3ccccc32)cc1`: the outcome was inactive.
The same measure, in the same setting: then `O=c1c(-c2ccc(O)cc2)coc2cc(O)cc(O)c12`, with “inactive”.
With `O=c1ccc2ccccc2o1`, the result was inactive.
Take `COc1cc(C(=O)NC2CCN(C)CC2)ccc1Nc1ncc2c(n1)N(C1CCCC1)CC(F)(F)C(=O)N2C`: the AC50 is 14.9 µM (active).
For the molecule `CC[C@H](NC(=O)c1cc(F)ccc1NS(=O)(=O)c1cccc2cccnc12)c1ccccc1`, the outcome was inactive.
For the molecule `COCC(C)OCC(C)OCC(C)O` (stereo not given), the outcome was inactive.
With `O=C(O)Cn1c(=O)n(Cc2ccc(Br)cc2F)c(=O)c2ccc(Cl)cc21`, the result was inactive.
Take `CCCC(=O)OCCC(C)C`: the result was inactive.
For the molecule `O=C(OCCCCCCOC(=O)c1ccccc1)c1ccccc1`, the outcome was inactive.
For `c1ccc(C[n+]2cccc3ccccc32)cc1`, the outcome was inactive.
As to `O=C1CCC(C2CCCCC2)CC1`, the AC50 was 29.8 µM (active).
Regarding `CCCCCCCCN(C)CCCCCCCC`, the result was inactive.
For the molecule `CC(C)(C)c1csc(-c2cc3cc(OCc4ccccc4CC(=O)O)ccc3o2)n1`, the AC50 is 13 µM (active).
In the case of `OC12N=C(c3ccccc3)SC1Cc1cc(Cl)ccc12` (stereo not given), the result was inactive.
As for `Cc1oc2c(NC(=O)c3c(Cl)cccc3Cl)cccc2c1C(C)(C)O`, the outcome was inactive.
On to `CC/C(=C(/CC)c1ccc(O)cc1)c1ccc(O)cc1`, for which the AC50 is 20 µM (active).
For `COc1ccc2cc(S(=O)(=O)N[C@H](CC(=O)N[C@H](Cc3ccc(CN4[C@H](C)CCC[C@@H]4C)cc3)C(=O)N(C)C(C)C)c3ccc4c(c3)OCO4)ccc2c1`, the AC50 is 19.1 µM (active).
Same read-out and setting: then `Cc1c2ccccc2c(C)c2c1ccc1ccccc12`, with 5.48 µM (active).
As to `CC(C)(O)c1ccc(CNC(=O)c2cccnc2Oc2ccc3nonc3c2)cc1`, the outcome was inactive.
On to `CCCCOC(=O)c1ccc(O)cc1`, for which the outcome was inactive.
As for `CCCCCc1ccc(N)cc1`, the result was inactive.
Same read-out and setting: then `O=C=NCCCCCCN=C=O`, with “inactive”; and `Cc1cccc2ccccc12`, with “inactive”.
Regarding `CN(C)c1ccc(C(=C2C=CC(=[N+](C)C)C=C2)c2ccc(N(C)C)cc2)cc1`, the AC50 is 1.77 µM (active).
As to `CN1C(=O)CC[C@H]1c1cccnc1`, the outcome was inactive.
Take `CCCCCCCCCC(=O)O`: the result was inactive.
As for `CCCCCCCCCCCC[N+](C)(C)C`, the AC50 was 11.9 µM (active).
For `CCN(Cc1cccc(S(=O)(=O)O)c1)c1ccc(C(=C2C=CC(=[N+](CC)Cc3cccc(S(=O)(=O)O)c3)C=C2)c2ccccc2S(=O)(=O)[O-])cc1`, the outcome was inactive.
On to `CCCCCCCCCCCO`, for which the AC50 is 29.8 µM (active).
For the molecule `Cc1ncc(CO)c(CO)c1O`, the outcome was inactive.

(Values after PubChem BioAssay (EPA / NIEHS).)
